SMILES strings stand for the structures. About 1,800 (0.53%) of roughly 340,000 compounds were called active.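 Rule for the calls: active = activation over 3 SD above normal in the single-dose calcium agonist read (cut at about 30% in these data); inactive = the rest.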 The entries come from a sample that favours actives as a whole.

For the test, the target named is D(2) dopamine receptor (Homo sapiens) (UniProt P14416). Briefly: HTS Assay for Allosteric Agonists of the Human D2 Dopamine Receptor: Primary Screen for Agonists. Note: 0% is about no effect. Conditions: HEK293 T-REx D2 cells, calcium flux agonist mode; at 2 µM; hits give high values. The text has this: NIH Chemical Genomics Center [NCGC] NIH Molecular Libraries Probe Centers Network [MLPCN] MLPCN Grant: NS064831-01 Assay Submitter (PI): David Sibley Dopamine receptors (DARs) are involved in the etiology and/or therapy of a number of neuropsychiatric and endocrine disorders. For instance, all receptor-based antiparkinsonian drugs work via stimulating the D2 DAR subtype whereas all FDA-approved antipsychotic agents are antagonists of this receptor. […] There are three different types of allosteric modulators that we are seeking, two of which will stimulate or augment receptor signaling, allosteric agonists and potentiators, while the third, allosteric antagonists, will attenuate receptor signaling. The present primary screening assay measures compound agonism by tracking calcium flux in a […], inducible Hek293 Trex D2 cell line.
D(2) dopamine receptor (Homo sapiens), sequence (P14416 whole entry, looked up): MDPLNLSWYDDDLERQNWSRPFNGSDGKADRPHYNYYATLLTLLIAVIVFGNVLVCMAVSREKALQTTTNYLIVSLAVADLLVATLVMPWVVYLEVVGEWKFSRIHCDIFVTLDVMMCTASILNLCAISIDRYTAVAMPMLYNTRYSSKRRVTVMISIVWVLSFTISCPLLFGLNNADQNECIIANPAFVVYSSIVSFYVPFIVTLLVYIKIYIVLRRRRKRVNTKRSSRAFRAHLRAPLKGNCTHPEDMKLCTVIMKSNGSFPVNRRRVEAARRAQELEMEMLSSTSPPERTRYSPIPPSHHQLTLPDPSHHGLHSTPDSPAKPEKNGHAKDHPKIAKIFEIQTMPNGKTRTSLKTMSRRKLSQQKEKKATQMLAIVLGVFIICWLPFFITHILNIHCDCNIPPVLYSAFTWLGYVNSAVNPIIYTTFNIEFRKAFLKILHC
Freshly passaged cells are plated in 1536 well black, clear bottom plates at a density of 4000 cells/well in 3 ul of complete media containing 1x tetracycline inducer. After an overnight incubation at […] in 5% CO2, cells are loaded with 2 ul of the no wash Calcium Assay Kit (ABD Bioquest) and incubated at room temperature for 30 to 90 minutes. Agonist read: A 10 cycle (1 second/cycle) baseline measurement is taken and then the FDSS online 1536 pintool delivers 23 nl of compound library (as well as dopamine controls) to the plate. The plate is measured for kinetically at 1 cycle/sec for 180 seconds and is considered to be the agonist portion of the assay (eg, compounds which activate a positive calcium response during this portion are flagged as potential agonists). Following the 180 second read, 1 ul of either an EC20 (positive modulation assay) or EC80 (negative modulation assay) is delivered by an onboard pipette head. Measurements are taken kinetically for an additional 180 seconds.
In general terms: A change in cytosolic calcium serves as a functional read-out for many receptors and channels.
Turning to `Cc1nc(N2CCN(c3ccccn3)CC2)c2c(C)c(C(=O)Nc3ccc(F)cc3)sc2n1`, the activation is -0.199% (inactive). `COc1ccc(C2=NC(c3ccncc3)=Nc3ccc(Br)cc3N2)cc1`: the activation is 2.06% (inactive). With `Cn1c2ccccc2c2c(C(=O)N3CCN(c4ccc(F)cc4)CC3)cn(C3CCCC3)c(=O)c21` the figure was 0.715% (inactive). For `CC(C)OC(=O)C(C#N)c1nc2ccccc2nc1N1CCN(Cc2ccc3c(c2)OCO3)CC1` (stereo not drawn), the activation is 48.3% (active). As to `O=C(Oc1cccc(O)c1)C1CCCCC1`, the activation was 0.57% (inactive). For `COc1ccc(-c2nc(S(=O)(=O)c3ccccc3)c(N3CCCCC3)o2)cc1`, the activation is -0.427% (inactive). On to `CC(=O)NCC(O)c1ccc([N+](=O)[O-])cc1` (stereo not drawn), for which the activation is -2.19% (inactive). With `COc1ccc(N2CCN(S(=O)(=O)c3ccc(-c4coc(C)n4)cc3)CC2)cc1` the figure was -0.462% (inactive); with `COc1cccc(OC)c1OCCN1CCN(C(=O)c2ccco2)CC1`, 87.8% (active); with `COc1ccc(Cl)cc1NC(=O)Cn1c(=O)c2ccccc2n2nncc12`, 0.159% (inactive). In the case of `CCOC(=O)c1c(NC(C)=O)c2c3c(sc2n1Cc1c(C)cc(C)cc1C)CCCC3`, the activation is 0.0213% (inactive).

As to `CCN1CCN(c2ncnc3c2cnn3-c2ccc(C)c(C)c2)CC1`, the activation was 0.887% (inactive). In the case of `CCN(CCCNC(=O)c1ccc(Sc2ccc(C)cc2)c(NC(C)=O)c1)c1cccc(C)c1`, the activation is 0.373% (inactive). With `COc1ccc(NC(=O)C2CCN(c3ccc(Sc4ccc(C)cc4)nn3)CC2)c(OC)c1`, the activation was -0.0405% (inactive). For `COc1ccc(-c2cn3nc(N4CCCC(C(=O)NCCCOC(C)C)C4)sc3n2)cc1` (stereo not drawn), the activation is -0.281% (inactive). On to `COC(=O)C1=C(c2ccccc2)c2ccccc2S(=O)(=O)N1CC(=O)Nc1ccccc1C(F)(F)F`, for which the activation was -0.526% (inactive). The figure for `c1ccc(-c2cnc(CN3CCN(c4ccccc4)CC3)o2)cc1` is 40% (active); for `Cc1ccccc1NC(=O)c1cc2c([nH]c1=O)CC(C)(C)CC2=O` it is 0.0984% (inactive); for `CCOC(=O)N1CCN(c2c(NCCN3CCN(c4ccccc4F)CC3)c(=O)c2=O)CC1` it is 10.4% (inactive). Consider `CCCc1nc2c(c(=O)c3ccccc3n2C)c(=O)n1C1CCCCCC1`, for which the activation was 38.8% (active).

For the compound `Cc1ccc(F)cc1NC(=O)N1CCCN(c2ccc(C(F)(F)F)cn2)CC1`, the activation was 0.948% (inactive). The figure for `O=C(CN1CCN(c2ccccc2F)CC1)c1ccc2c(c1)OCO2` is 34.1% (active); for `CC(NC(=O)c1cc2c(=O)n3ccccc3nc2n(C(C)C)c1=N)c1ccccc1` (stereo not drawn) it is 0.527% (inactive). `COc1ccc(-c2cc(C(=O)N3CCN(Cc4ccc5c(c4)OCO5)CC3)on2)cc1OC`: the activation was -0.524% (inactive). For `Cc1cccc(OCC(O)CN2CCN(CCN3C(=O)c4cccc5cccc(c45)C3=O)CC2)c1C` (stereo not drawn), the activation is -0.617% (inactive). For the compound `CN(C)c1ccc(C=C2C(=O)OC3(CCCC3)OC2=O)cc1`, the activation is -0.32% (inactive).

In the case of `CCCCCn1c(=O)[nH]c2cc(C(=O)NCCCN3CCCCC3C)ccc2c1=O` (stereo not drawn), the activation is 1.64% (inactive). As to `OC(COc1cccc2ccccc12)CN1CCN(c2ccccn2)CC1` (stereo not drawn), the activation is 66.3% (active). Consider `Cc1ccc(Cl)cc1NC(=O)CSc1nccn1C`, for which the activation is -0.262% (inactive). Consider `COc1cc(Cl)c(NC(=O)C(NS(=O)(=O)c2cccs2)C(C)C)c(OC)c1` (stereo not drawn), for which the activation was 0.0329% (inactive). As for `CCn1c(=O)cc(OCC(=O)Nc2cc(Cl)c(OC)cc2OC)c2ccccc21`, the activation was -0.253% (inactive). The figure for `Cc1ccc(O)c(-c2cc(C(=O)NCc3ccccc3)[nH]n2)c1` is 0.766% (inactive); for `Nc1c(C(=O)c2cccs2)sc2nsc(SCCN3CCCCC3)c12` it is 52.2% (active); for `COc1ccc(CCn2cc3c(c2-c2ccc(Br)cc2)c(=O)n(C)c(=O)n3C)cc1OC` it is -0.343% (inactive).

On to `Cn1c(=O)c(=O)n(C)c2cc(S(=O)(=O)NCCN3CCN(c4ccccc4F)CC3)ccc21`, for which the activation was 67.4% (active). As to `COc1cc(NS(=O)(=O)c2ccc3c(c2)OCC(C(=O)N2CCCC2)O3)cc(OC)c1` (stereo not drawn), the activation was 0.531% (inactive). For `CCn1c(=O)cc(OCC(=O)NCCCN2CCN(c3cccc(Cl)c3)CC2)c2ccccc21`, the activation was 72.9% (active). `Cc1ccc(-n2c(SCC(=O)Nc3cccc(F)c3)nc3c(oc4ccccc43)c2=O)cc1C`: the activation was 2.59% (inactive).

Consider `Cc1cc(C)n2nc(C(=O)N3CCN(Cc4ccc5c(c4)OCO5)CC3)nc2n1`, for which the activation is 40.9% (active). The figure for `Cc1ccccc1C(=O)Nc1cc(C)c(O)c(-c2nc3ccccc3o2)c1` is -0.387% (inactive); for `CCOc1cc(-c2nnc(SCC(=O)NC3CCCC3)nc2-c2ccc(OC)c(OCC)c2)ccc1OC` it is 0.392% (inactive); for `Cc1ccccc1OCC(=O)Nc1c(C(=O)Nc2ccccc2F)oc2ccccc12` it is -0.888% (inactive).

In the case of `COc1ccc(N2CCN(Cc3nnc(-c4ccccc4)o3)CC2)cc1`, the activation is 0% (inactive). Consider `N#C/C(=C/c1ccc(N2CCOCC2)o1)C(=O)N1CCOCC1`, for which the activation was 7.75% (inactive). In the case of `COc1ccccc1NC(=O)CSc1oc(-c2ccco2)nc1S(=O)(=O)c1ccc(Br)cc1`, the activation is -0.604% (inactive).

Turning to `COc1ccccc1NC(=O)C(=O)c1cc(C)n(-c2ccccc2F)c1C`, the activation is -1.58% (inactive). In the case of `Cc1c(CN2CC[C@@H](N3CCN(c4ccccn4)CC3)[C@H](O)C2)[nH]c2ccc(F)cc12`, the activation was 76.9% (active). For `Cc1ccc(O)c(-c2cc(C(=O)Nc3c(C)n(C)n(-c4ccccc4)c3=O)[nH]n2)c1`, the activation was 34.8% (active). With `Cn1c(C(=O)NCCc2ccsc2)cc2c(=O)n(C)c3ccccc3c21`, the activation is 0.0188% (inactive). For the compound `CCOC(=O)c1nnn2c3ccccc3c(=O)n(C)c12`, the activation was 0.451% (inactive).

For `Cc1ccc(S(=O)(=O)c2nc(-c3ccco3)oc2SCC(=O)Nc2ccc(F)cc2)cc1`, the activation was -0.0829% (inactive). As for `O=C(COc1ccc(Cl)cc1)Nc1ccc(-c2nc3cc(Cl)ccc3o2)c(O)c1`, the activation was 1.1% (inactive). The figure for `CC1=Nc2cc(C(=O)NCc3ccc(C)cc3)ccc2Sc2ccc(Cl)cc21` is 0.834% (inactive). For `CCCn1c2ccccc2c2cnn(CC(=O)N3CCCC(C(=O)OCC)C3)c(=O)c21` (stereo not drawn), the activation is 0.474% (inactive).

As for `Cc1ccc(NC(=O)C2CCCN(S(=O)(=O)c3c(C)noc3C)C2)c(C)c1` (stereo not drawn), the activation is -0.264% (inactive).

Turning to `COc1cc(NC(=O)c2noc3c2CSc2ccccc2-3)cc(OC)c1OC`, the activation was -0.598% (inactive). `Cc1c(Cl)cccc1-c1ccc(CNCCCSc2nnnn2C)o1`: the activation is 0.946% (inactive). As for `O=C(c1ccco1)N1CCN(C(=O)c2ccc(COc3ccc(F)cc3)o2)CC1`, the activation was -1.15% (inactive).

These data come from PubChem BioAssay AID485358 (National Center for Advancing Translational Sciences (NCATS), 2010).
